Assay outcomes from PubChem BioAssay.
DTT redox prof – compounds producing H2O2 with reducing agent – biochemical, NIH compound library profiling, artefact control for MLSCN library redox annotation, primary screen | hit rate 0.03% among 200,000 | activation, % at 10 µM | DTT-dependent redox cycling H2O2, phenol red/HRP absorbance; 100% = 100 µM peroxide control, 0% = buffer;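 active = activation of at least 50% relative to the plate's high and low controls in the primary single-dose screen; inactive = activation below 50%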;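 also: compound incubated with DTT at 0.8 mM final as the reducing agent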
L929 necroptosis – L929 zVAD cell death inhibition | AID 1377 | viability rescue, % at 10 µM | hit rate 0.38% among 220,000 | L929 zVAD necroptosis rescue, ATP luminescence, 24 h; with zVAD 60 µM;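 active = activation, scaled between plate controls, above about 75%, limit read from the data; inactive = activation under that limit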;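 also: 0% = zVAD with DMSO and 100% = DMSO alone without zVAD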
TNF necrop inh – TNF-alpha cell death inhibition in Jurkat FADD-/- cells; activation (protection from cell death), % at 10 µM; hit rate 0.068% among 220,000; Jurkat FADD-/- TNF necroptosis rescue, ATP luminescence, 24 h; 0 = TNF only, 100 = no-TNF cells;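 active = activation, meaning protection from cell death, of at least 50% relative to plate controls; inactive = activation below 50%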;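 also: necroptosis triggered by 40 ng/mL TNF-alpha added together with compound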
PKD1 inh – PKD1 (human) kinase inhibition; inhibition, % (no concentration beside the values); hit rate 0.056% among 200,000; AID 797; PKD1 kinase fluorescence polarization assay; in the data active = inhibition above about 50%
PERK inh – human PERK inhibition, primary cell-based screen; Q9NZJ5; CHO PERK-DD fusion, SEAP luminescence translation reporter; inhibition, % at 5.6 µM; hit rate 0.17% among 220,000; AID 1416;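 active = inhibition above the mean inhibition of all tested compounds plus 3 SD, set separately per screening campaign, cut at about 2.9% in these data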;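 also: PERK kinase domain activated by AP20187 dimerizer at 100 nM; 0% = DMSO with dimerizer and 100% = rapamycin at 8.4 µM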
Target sequence (Q9NZJ5 whole entry, looked up, the tested form may be a part): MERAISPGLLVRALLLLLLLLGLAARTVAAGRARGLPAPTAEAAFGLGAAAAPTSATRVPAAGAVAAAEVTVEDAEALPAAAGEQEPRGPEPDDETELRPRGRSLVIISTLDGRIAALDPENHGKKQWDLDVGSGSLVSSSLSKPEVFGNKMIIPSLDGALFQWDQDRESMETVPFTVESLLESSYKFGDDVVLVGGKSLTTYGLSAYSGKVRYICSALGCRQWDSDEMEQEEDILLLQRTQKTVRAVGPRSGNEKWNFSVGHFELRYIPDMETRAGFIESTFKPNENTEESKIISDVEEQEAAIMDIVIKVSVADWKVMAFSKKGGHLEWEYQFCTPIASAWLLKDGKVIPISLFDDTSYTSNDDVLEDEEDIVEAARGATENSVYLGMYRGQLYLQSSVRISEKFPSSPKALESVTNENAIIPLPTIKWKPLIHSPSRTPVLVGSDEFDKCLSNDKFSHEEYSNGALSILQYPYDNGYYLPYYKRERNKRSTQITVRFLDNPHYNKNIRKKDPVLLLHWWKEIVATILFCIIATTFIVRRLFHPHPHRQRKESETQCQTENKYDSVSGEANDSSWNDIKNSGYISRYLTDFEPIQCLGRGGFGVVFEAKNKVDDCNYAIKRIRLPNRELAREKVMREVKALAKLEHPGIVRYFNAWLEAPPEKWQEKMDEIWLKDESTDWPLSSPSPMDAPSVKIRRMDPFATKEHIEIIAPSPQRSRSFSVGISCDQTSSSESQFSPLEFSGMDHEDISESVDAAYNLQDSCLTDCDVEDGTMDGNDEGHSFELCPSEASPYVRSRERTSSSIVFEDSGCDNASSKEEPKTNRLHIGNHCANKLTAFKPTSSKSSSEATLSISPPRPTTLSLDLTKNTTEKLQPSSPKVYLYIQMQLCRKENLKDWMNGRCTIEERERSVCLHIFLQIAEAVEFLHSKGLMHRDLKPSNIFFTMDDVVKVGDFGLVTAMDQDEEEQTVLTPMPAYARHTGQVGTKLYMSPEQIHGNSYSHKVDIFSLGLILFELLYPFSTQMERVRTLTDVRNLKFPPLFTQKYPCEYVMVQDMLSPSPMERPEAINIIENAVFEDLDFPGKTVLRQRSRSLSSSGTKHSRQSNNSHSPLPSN
WT yeast gro inh – growth inhibition of WT yeast, mitochondrial fusion screen; mitochondrial fusion phenotypic screen, WT strain; inhibition, % at 10 µM; hit rate 2.1% among 190,000; AID 1362; in the data active = inhibition above about 58%; tested in S. cerevisiae
The depositor's hits bear a star; nt = not tested or not shown. A selection: hits, their analogues and other compounds. The true share with any hit is near 2.4%.

SMILES	DTT redox prof	L929 necroptosis	TNF necrop inh	PKD1 inh	PERK inh	WT yeast gro inh
O=C1c2ccncc2C(=O)N1c1cccc(Cl)c1	-1	-1	1	2	4.0*	10
O=S(=O)(c1ccc(F)cc1)N1CN(Cc2ccco2)c2nc3ccccc3nc21	0	-1	-1	-3	-1	63*
COc1ccc(NC(=S)NCCc2ccccc2OC)c(OC)c1	0	-1	-4	-2	0	37
CCC(Sc1nnnn1-c1ccccc1)C(=O)Nc1nc2ccccc2s1 (stereo not drawn)	1	0	3	4	-1	58*
O=C(Cc1ccc(-c2ccccc2)cc1)OCC(=O)N1CCCC1=O	-2	0	1	-8	0	-20
FC(F)(F)c1nc(N2CCCC2)ncc1-c1nnnn1-c1ccc(Cl)cc1	0	-1	-4	-4	-2	59*
O=[N+]([O-])c1ccc(OC(F)F)c(/C=N/n2cnnc2)c1	nt	27	-14	nt	0	nt
C(=N\N(Cc1ccccc1)c1ccccc1)/c1cccnc1	0	1	-1	1	0	74*
CC(C)N1CCC(N2CCN(CC#Cc3ccccc3)CC2CCO)CC1 (stereo not drawn)	0	-1	1	7	0	1
CN(Cc1cn[nH]c1-c1cc2ccccc2o1)CC1CCOCC1	-1	0	2	7	2	2
CC(=O)c1sc(C(=O)O)c(-c2ccco2)c1-c1ccco1	nt	0	5	nt	0	nt
COCCNC(=O)CNC(=S)N(Cc1ccccc1)Cc1cccnc1	-1	0	1	13	0	2
COc1ccc(/C=N/NC(N)=S)cc1OC(=O)c1cccc2ccccc12	2	2	-24	1	-1	61*
O=C(OC(C(=O)Nc1cccc(C(F)(F)F)c1)c1ccccc1)C1CCCCC1 (stereo not drawn)	1	1	5	-1	-1	62*
Cc1cccc(NC(=S)NNC(=S)NCc2ccccc2)c1	0	0	1	-4	1	7
COc1ccc(C(=O)O/N=C(/c2ccccc2)c2ccncc2)cc1	0	1	1	-5	1	-7
Cc1cc(C(=O)COC(=O)c2ccc(Br)o2)c(C)n1Cc1ccco1	0	0	-2	-8	1	40
C/C(N)=C(/C#N)C(=O)COC(=O)c1ccc(C)c(S(=O)(=O)N2CCCCC2)c1	0	0	-2	-4	-2	-5
Cc1cccc(C)c1OCCOC(=O)c1n[nH]c2ccccc12	0	2	1	-14	0	67*
COc1ccc(-c2nc3ccccc3s2)cc1O	1	-1	-4	-4	0	59*
O=C(Nc1nc(-c2cc(Cl)sc2Cl)cs1)c1ccccc1	0	0	-3	-6	-1	68*
CNC(=S)NCCC(c1ccccc1)c1ccccc1	-1	0	0	8	0	67*
Cc1cccc(/C=N/n2c(-c3ccco3)n[nH]c2=S)c1	nt	0	2	nt	3.5*	nt
COCCCNC(=O)c1cccc(C(=O)NCCCOC)c1	0	2	1	-17	0	66*
COCCn1c(SCC(=O)NCc2ccc3c(c2)OCO3)nc2ccccc2c1=O	-2	0	0	-1	-1	14
SMILES	DTT redox prof	L929 necroptosis	TNF necrop inh	PKD1 inh	PERK inh	WT yeast gro inh
CCC(C)c1ccccc1NC(=O)COC(=O)c1ccc2c(c1)S(=O)(=O)c1ccccc1C2=O (stereo not drawn)	0	0	2	9	1	14
Cc1ccc2nsnc2c1NC(=O)COc1ccccc1	0	2	1	-4	2	1
O=c1[nH][nH]c(-c2ccccc2)c1C=Nc1ccccc1	2	0	-6	4	1	80*
CC(OC(=O)c1ccccc1Nc1ccc(SC(F)F)cc1)C(N)=O (stereo not drawn)	-1	2	1	-1	0	81*
Nc1ccc2c(c1)OC1(CCCC1)O2	0	1	-2	2	0	7
CN(C)CCCNCC(=O)NN(c1ccccc1)c1ccccc1	nt	1	2	nt	1	nt
